Measured values: the supplement of paper PMC10646978
± gives the standard deviation.

How the values were obtained:
Details in all cases: modulator concentration 10 µM
[1] = system: RAW-Dual (murine macrophage reporter line); assay: NF-kB reporter (SEAP) activity fold change vs agonist alone; higher = enhanced NF-kB activity
Method in brief: (§1)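 Overnight stimulation with a PRR agonist followed pre-incubation for 1 hour at 37 °C with compound at 10 μM final. This was done in RAW-Dual murine macrophage reporter cells seeded at 50 000 per well in 384-well plates. NF-κB (SEAP, QUANTI-Blue absorbance at 620 nm) and IRF (Lucia luciferase, QUANTI-Luc luminescence) were read from the supernatant. Each reporter's fold change relative to the mean agonist-only control on the same plate was averaged over replicate plates.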

[2] = system: RAW-Dual (murine macrophage reporter line); assay: IRF reporter (Lucia luciferase) activity fold change vs agonist alone; higher = enhanced IRF activity
Method in brief: as §1

[3] = system: RAW-Dual (murine macrophage reporter line); assay: viability score (confluency relative to resting cells, overnight) (fraction); higher = more viable, active = viable (0.7 or more)
Method in brief: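 RAW-Dual macrophages in 384-well plates were incubated overnight with compound, final concentration 10 μM. Confluency images from IncuCyte were processed in IncuCyte software into two masks covering all imaged wells. The viability score is each well's confluency relative to resting cells, and a compound met the cutoff when both masks exceeded 70% of resting cells.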

[4] = agonist: CpG ODN 1826 0.5 ug/mL

SMILES | NF-kB reporter [1, 4] | NF-kB reporter ([1]; agonist: LPS 0.1 ug/mL) | NF-kB reporter ([1]; agonist: MPLA […]) | IRF reporter ([2]; agonist: 3'3'-cGAMP 10 ug/mL) | IRF reporter ([2]; agonist: LPS 0.1 ug/mL) | IRF reporter ([2]; agonist: MPLA […]) | viability score [3]
O=C1CN(CCC2=CCCCC2)C2CS(=O)(=O)CC2N1c1ccc(Cl)cc1 (centres undefined) | 1.01 ± 0.12 | 1.07 ± 0.089 | 0.849 ± 0.071 | 0.786 ± 0.051 | 0.892 ± 0.078 | 1 ± 0.13 | 1.01 (active)
COCCN(CCOC)C(=O)Cc1csc2nc(-c3ccc(F)cc3)cn12 | 1.1 ± 0.27 | 0.966 ± 0.084 | 0.949 ± 0.067 | 0.947 ± 0.064 | 1.09 ± 0.15 | 1.31 ± 0.24 | 0.653 (inactive)
CCCN(CCC)CCc1cccc2c1CC(=O)N2.Cl | 0.998 ± 0.079 | 0.945 ± 0.046 | 1.03 ± 0.074 | 0.926 ± 0.071 | 0.925 ± 0.037 | 0.912 ± 0.083 | 0.997 (active)
CC1=CC(=NS(=O)(=O)c2ccc(C)cc2)C=C(Cl)C1=O | 0.635 ± 0.068 | 0.706 ± 0.038 | 0.68 ± 0.062 | 0.451 ± 0.02 | 0.611 ± 0.04 | 0.428 ± 0.038 | 0.89 (active)
Cc1ccc(C=Nc2ccc(-c3ccc(N=Cc4ccc(C)o4)c(C)c3)cc2C)o1 | 0.837 ± 0.066 | 0.984 ± 0.087 | 1.01 ± 0.053 | 0.773 ± 0.097 | 0.929 ± 0.041 | 0.894 ± 0.075 | 0.991 (active)
COc1cc(Cl)c(C)cc1NC(=O)c1ccccc1Cl | 0.906 ± 0.26 | 1.11 ± 0.062 | 1.4 ± 0.22 | 0.914 ± 0.042 | 0.991 ± 0.15 | 1.1 ± 0.12 | 0.981 (active)
Cc1ccc(-n2c(=O)c3c4c(sc3n3c(S)nnc23)CCCC4)cc1 | 0.968 ± 0.063 | 1.07 ± 0.069 | 0.923 ± 0.1 | 0.959 ± 0.035 | 1.41 ± 0.21 | 1.15 ± 0.1 | 0.993 (active)
COC(=O)C1=C(C)NC(C)=C(C(=O)OCCN(C)Cc2ccccc2)C1c1cccc([N+](=O)[O-])c1.Cl (centres undefined) | 0.996 ± 0.055 | 0.91 ± 0.074 | 0.887 ± 0.047 | 1.1 ± 0.052 | 1.01 ± 0.16 | 0.988 ± 0.29 | 0.397 (inactive)
CSC1CCN(C(=O)Nc2ccc(C)c(C)c2)C1 (centres undefined) | 1.03 ± 0.38 | 0.953 ± 0.11 | 0.985 ± 0.063 | 0.906 ± 0.038 | 0.954 ± 0.17 | 1.09 ± 0.11 | 0.999 (active)
CCCS(=O)c1ccc2nc(NC(=O)OC)[nH]c2c1 (centres undefined) | 1.04 ± 0.15 | 0.998 ± 0.1 | 1.05 ± 0.037 | 0.971 ± 0.058 | 0.927 ± 0.037 | 0.917 ± 0.11 | 0.998 (active)
COC(=O)C1=CN(CC2CCCO2)C=C(C(=O)OC)C1c1ccc2c(c1)OCO2 (centres undefined) | 1.03 ± 0.12 | 1.1 ± 0.093 | 1.02 ± 0.071 | 1.07 ± 0.036 | 1.46 ± 0.16 | 1.12 ± 0.089 | 1.01 (active)
CC1CCN(c2cc(N3CCNCC3)ncn2)CC1 | 0.972 ± 0.32 | 1.08 ± 0.054 | 1.02 ± 0.069 | 0.932 ± 0.032 | 1.11 ± 0.17 | 1.26 ± 0.26 | 0.997 (active)
COc1ccc(C2NN(Cc3ccccc3)C3C(=O)N(C)C(=O)C23)cc1 (centres undefined) | 0.902 ± 0.058 | 0.945 ± 0.088 | 1.13 ± 0.086 | 1.26 ± 0.068 | 1.33 ± 0.29 | 1.46 ± 0.5 | 0.955 (active)
O=S(=O)(NCc1ccc(-c2cccnc2)nc1)c1ccc(OC(F)(F)F)cc1 | 0.947 ± 0.068 | 1.01 ± 0.091 | 0.873 ± 0.058 | 0.961 ± 0.054 | 1.09 ± 0.066 | 1.16 ± 0.11 | 1.01 (active)
Cc1c(-c2ccccc2)oc2c(C(=O)OCCN3CCCCC3)cccc2c1=O.Cl | 1.21 ± 0.31 | 1.01 ± 0.075 | 0.977 ± 0.067 | 0.883 ± 0.052 | 1.35 ± 0.22 | 1.35 ± 0.16 | 1.01 (active)
O=C(CCC(=O)Nc1ccccc1)NN=Cc1ccc(Cl)cc1 | 1.01 ± 0.06 | 0.993 ± 0.062 | 1 ± 0.08 | 0.98 ± 0.036 | 1.48 ± 0.2 | 1.22 ± 0.13 | 1 (active)
CC1C(C#N)=C(N)OC2=C1C(=O)CC(C)(C)C2 (centres undefined) | 1.01 ± 0.083 | 0.965 ± 0.12 | 0.96 ± 0.09 | 0.917 ± 0.072 | 1.28 ± 0.23 | 1.47 ± 0.35 | 1.02 (active)
CC1(C)CC(=O)c2c(nc3ccc(Br)cc3c2N)C1.Cl | 0.513 ± 0.035 | 1.08 ± 0.067 | 0.883 ± 0.053 | 0.771 ± 0.036 | 1.07 ± 0.12 | 1.11 ± 0.11 | 0.995 (active)
CS(=O)(=O)c1ccc(C2=C(c3ccccc3)C(=O)OC2)cc1 | 0.962 ± 0.09 | 1.04 ± 0.071 | 0.975 ± 0.042 | 1.05 ± 0.058 | 0.97 ± 0.074 | 0.946 ± 0.084 | 0.997 (active)
CC(NCCc1c[nH]c2ccccc12)=C1C(=O)c2ccccc2C1=O | 0.972 ± 0.081 | 0.979 ± 0.11 | 1.15 ± 0.05 | 0.425 ± 0.027 | 0.989 ± 0.033 | 1.28 ± 0.11 | 0.991 (active)
COc1cc2c(cc1OC)CC(=O)N(CCCN(C)C[C@H]1Cc3cc(OC)c(OC)cc31)CC2.Cl | 0.713 ± 0.056 | 0.855 ± 0.07 | 1.06 ± 0.097 | 0.962 ± 0.05 | 1.41 ± 0.11 | 1.57 ± 0.18 | 1.01 (active)
O=C(CC1CCCCN1S(=O)(=O)c1ccccc1)NCCC1=CCCCC1 (centres undefined) | 0.994 ± 0.13 | 1.21 ± 0.095 | 0.903 ± 0.13 | 1.03 ± 0.054 | 1.23 ± 0.08 | 1.38 ± 0.11 | 1.01 (active)
O=c1c(O)c(-c2cc(O)c(O)c(O)c2)oc2cc(O)cc(O)c12 | 1.51 ± 0.41 | 0.772 ± 0.04 | 0.968 ± 0.064 | 0.582 ± 0.035 | 0.894 ± 0.23 | 1.01 ± 0.21 | 0.908 (active)
COc1ccc(Oc2coc3cc(OC(=O)c4ccc(Cl)c([N+](=O)[O-])c4)ccc3c2=O)cc1 | 0.82 ± 0.063 | 0.981 ± 0.052 | 1.08 ± 0.094 | 0.892 ± 0.048 | 1.29 ± 0.08 | 1.43 ± 0.14 | 1.02 (active)
N#Cc1nc(-c2ccc(COc3ccc(Cl)cc3)o2)oc1N1CCCCC1 | 0.826 ± 0.063 | 1.29 ± 0.14 | 1.13 ± 0.075 | 1.21 ± 0.047 | 1.57 ± 0.1 | 1.12 ± 0.15 | 0.998 (active)
CCN(CC)CCNC(=O)c1cc(S(C)(=O)=O)ccc1OC.Cl | 1.02 ± 0.13 | 1.16 ± 0.078 | 0.975 ± 0.021 | 0.94 ± 0.056 | 0.989 ± 0.11 | 1 ± 0.13 | 0.998 (active)
C=CCNc1oc(Cc2cccc3ccccc23)nc1C#N | 0.818 ± 0.039 | 1.04 ± 0.091 | 1.13 ± 0.062 | 0.731 ± 0.036 | 1.16 ± 0.25 | 1.28 ± 0.4 | 0.952 (active)
